Assay outcomes (PubChem)
Sampled rows, rich in hits. Any-hit rate of the full collection: about 6.8%.
Autofluor 339: intrinsic fluorescence of library compounds, ex339/em460 – biochemical, MLSMR library, data from DPM-DC assay, artefact control, profiling panel. compound autofluorescence, ex339/em460 nm, NADH buffer; active compounds read high; 1 = no-compound wells, NADH background. fluorescence fold increase at 10 µM. 65,000 tested, 5.5% active. AID 709;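 active = at 10 µM, mean starting fluorescence two-fold or more over control wells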;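 also: signal is the first read of a kinetic run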
DPM-DC inhibit: inhibitors of Streptococcus pneumoniae diphosphomevalonate decarboxylase; purified DPM-DC, PK/LDH coupled NADH fluorescence; calls only at 10 µM; 65,000 tested, 0.49% active; AID 556;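 active = the 320 compounds with the highest percent inhibition in the single-dose primary screen, excluding strongly autofluorescent ones, cut at about 32% in these data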;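 also: kinetic rate of NADH fluorescence loss reporting ADP formed by the decarboxylase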
PMK inhibit: S. pneumoniae PMK inhibition; inhibition, % at 10 µM; purified PMK, PK/LDH-coupled NADH absorbance 340 nm; AID 539; 65,000 tested, 0.49% active;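 active = top-ranked compounds by inhibition in the single 10 µM screen, taking a fixed number of the strongest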;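 also: 0% = full reaction with DMSO carrier and 100% = background rate without enzyme reaction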
A340 absorber: compounds absorbing at 340 nm; fold change at 10 µM; compound absorbance at 340 nm, fold over control; AID 708; 65,000 tested, under 10 active;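 active = at 10 µM dose, initial 340 nm absorbance at least 2 fold that of control wells; inactive = change under 2 fold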;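 also: initial absorbance extrapolated from kinetic A340 decline of NADH oxidation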
Spn MK inh: blocks S. pneumoniae mevalonate kinase; purified MK, PK/LDH-coupled NADH absorbance 340 nm; inhibition, % at 10 µM; 65,000 tested, 0.48% active; AID 555;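 active = ranked among the strongest by inhibition in the single 10 µM screen, a fixed top-ranked set picked for dose follow-up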
NADH coupling: blocks coupling enzymes of NAD/NADH assays | AID 774 | 65,000 tested, 0.02% active | IC50, µM (top dose mostly 10 µM), for inactives: top-dose inhibition | coupled PK/LDH NADH assays, four targets;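 active = single-dose screening hits from any of four coupled enzyme assays that gave an IC50 when retested across doses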;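 also: the DPM-DC format reads NADH fluorescence rather than 340 nm absorbance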
An asterisk follows results filed as active; i = inactive; / = no result shown; + = active, no number.

SMILES	Autofluor 339	DPM-DC inhibit	PMK inhibit	A340 absorber	Spn MK inh	NADH coupling
CN(C(=O)c1ccno1)c1nnc(-c2ccccn2)s1	5.14*	/	15.0	1.05	5.0	10.0%
CC(=O)c1ccc(-c2nc3c4ccccc4ccn3c2C(C)=O)o1	2.2*	/	3.0	1.16	3.0	3.0%
CN(C)/C=C1/Sc2ccccc2C1=O	1.14	i	0.0	1.09	5.0	2.0%
CCCc1cc(=O)oc2cc(C)c(CN3CCCC3)c(O)c12	1.2	i	1.0	1.09	6.0	2.0%
COc1ccc2cc3cc(C(=O)NCC4COc5ccccc5O4)oc3nc2c1 (centres undefined)	5.01*	/	10.0	1.03	0.0	5.0%
COc1cc(OC)cc(-n2c3nc4ccccc4nc3c3c(=O)n(CC4CCCO4)cnc32)c1 (centres undefined)	1.27	i	10.0	1.08	11.0	7.0%
Cc1ccc(-c2cc(C(=O)N3CCOCC3)c3ccccc3n2)cc1	2.09*	/	1.0	1.1	0.0	1.0%
C=CCOC(=O)C1=C(C)Nc2nc3ccccc3n2C1c1ccncc1 (centres undefined)	1.5	i	6.0	1.1	10.0	5.0%
CC1=C(C(=O)NC2CCC(C)CC2)C2(CCC(C)CC2)OC1=O (centres undefined)	1.02	i	4.0	0.99	0.0	1.0%
COCc1cc(C)nc(NC2CCCCC2)c1C#N	3.69*	/	6.0	1.14	1.0	4.0%
Cc1c(CCC(=O)O)c(=O)oc2cc(O)ccc12	2.12*	/	0.0	1.14	0.0	0.0%
CCC1C(=O)n2nc(-c3ccccc3)cc2N=C1C (centres undefined)	2.05*	i	15.0	0.99	3.0	6.0%
Nc1ccc2nn(-c3cccc4ccccc34)nc2c1	2.19*	/	1.0	1.11	2.0	2.0%
N#CCCCCN1c2cccc3cccc(c23)S1(=O)=O	3.74*	/	10.0	1.03	0.0	5.0%
Cc1cc(N2CCC(C)CC2)n2nc(C)c(-c3ccccc3)c2n1	2.39*	i	11.0	1.04	2.0	5.0%
CCN(CC)c1ccc(C2C(C(=O)Nc3ccccn3)=C(C)NC3=C2C(=O)CC(C)(C)C3)cc1 (centres undefined)	1.63	i	4.0	1.13	3.0	6.0%
C=CCn1c(SCC(=O)c2ccc(NS(=O)(=O)c3ccccc3)cc2)nnc1-c1cccs1	1.04	i	0.0	1.14	5.0	2.0%
CCN(CC)c1ccc(/C=N/n2c(=S)[nH]nc(C)c2=O)cc1	1.1	+	0.0	1.18	4.0	39.5µM*
O=C1CCCC2=C1C(c1ccncc1)c1c(nc(SCc3ccccc3)[nH]c1=O)N2 (centres undefined)	2.19*	/	0.0	1.1	10.0	5.0%
CCc1nnc(NC(=O)CSc2nnc(Cc3cccn3C)n2C)s1	1.03	i	28.0*	1.01	9.0	13.0%
O=C(Nn1cnnc1)c1cc2cc(Br)ccc2oc1=O	1.16	i	9.0	1.12	9.0	9.0%
O=C(CCn1nnc(-c2cccs2)n1)NC1CCCCC1	1.02	i	18.0	0.98	0.0	6.0%
CC(=O)N(C)C1(c2nnnn2CCOC(=O)Nc2cccc3ccccc23)CCCC1	1.01	i	11.0	0.99	10.0	3.0%
CCC(=O)Nc1ccc(C(=O)c2ccccc2)cc1	1.09	i	5.0	1.04	0.0	2.0%
Nc1[nH]nc2nc(N3CCCC3)nc(-c3ccccc3)c12	0.98	i	16.0	1.01	9.0	3.0%
SMILES	Autofluor 339	DPM-DC inhibit	PMK inhibit	A340 absorber	Spn MK inh	NADH coupling
CC(O)c1c(OCc2ccccc2)ncnc1OCc1ccccc1 (centres undefined)	1.03	i	3.0	0.99	3.0	2.0%
COC(=O)c1c(-c2ccc(F)cc2)csc1NC(=O)c1ccco1	2.02*	i	0.0	1.12	3.0	2.0%
CCOC(=O)c1ccccc1NC(=O)CN(c1ccccc1)S(=O)(=O)N(C)C	1.11	i	7.0	1.04	7.0	6.0%
Cc1cc(C(=O)NCc2ccccc2)c(=O)[nH]c1C	2.11*	/	17.0	1.14	9.0	13.0%
COC(=O)c1ccc2c(c1)N(Cc1nc(-c3ccc(Cl)cc3)oc1C)C(=O)C1CCCN21 (centres undefined)	3.74*	i	14.0	1.02	0.0	11.0%
O=C(Nc1ccc(-c2nc3ccccc3o2)c(O)c1)c1cc(-n2cnnc2)ccc1Cl	3.86*	/	6.0	1.09	12.0	9.0%
COc1ccc2c(c1)CCc1c(C(=O)Nc3cc(C)n(Cc4ccc(Cl)cc4)n3)noc1-2	3.7*	i	15.0	1.08	3.0	8.0%
COc1ccc(S(=O)(=O)N2CCc3ccccc32)cc1C(=O)OCc1nnc(-c2ccccc2)o1	1.07	i	11.0	1	3.0	5.0%
CCCCCNC(=O)c1c(N)n(/N=C/c2ccco2)c2nc3ccccc3nc12	1.51	i	8.0	1	5.0	4.0%
COCC(=O)Nc1c(C(=O)Nc2ccccc2OC)oc2ccccc12	1.17	i	11.0	1.01	2.0	2.0%
COc1ccc2c(c1)CCc1c(C(=O)N3CCCCCC3)noc1-2	1.11	i	16.0	1.01	0.0	5.0%
CCCCC(=O)Nc1ccc(C(N)=O)cc1	1.07	+	0.0	0.99	6.0	17.0%
Cc1cc(N2CCN(C(=O)c3ccco3)CC2)n2ncc(-c3ccccc3)c2n1	1.42	i	10.0	1.08	0.0	4.0%
COCCCn1c(=N)c(C(=O)NCc2ccc3c(c2)OCO3)cc2c(=O)n3ccccc3nc21	1.23	i	0.0	1.05	1.0	0.0%
COC(=O)c1ccc2c(c1)N(Cc1nc(-c3cccc(Cl)c3)oc1C)C(=O)C1CCCN21 (centres undefined)	2.04*	i	7.0	1.01	0.0	2.0%
Cn1nc(-c2ccc(Cl)cc2)c2cc(C(=O)NCCCN3CCCC3)sc21	2.13*	/	6.0	1.12	6.0	6.0%
Fc1cccc2sc(Nc3nnc(-c4ccccc4)o3)nc12	4.89*	/	11.0	1.21	4.0	8.0%
Cc1cc(NC(=O)CSc2ccc3c(c2)OCCO3)no1	1.02	i	14.0	1.01	0.0	5.0%
CC(OC(=O)c1ccc2ccccc2n1)C(=O)Nc1ccc(N2CCOCC2)cc1 (centres undefined)	1.09	i	14.0	1.01	0.0	5.0%
N#Cc1c(-c2ccco2)c2c([nH]c1=S)CCCC2	1.12	i	16.0	1.01	14.0	14.0%
Cc1nnc(SCCn2c(N3CC(C)CC(C)C3)nc3c2c(=O)[nH]c(=O)n3C)s1 (centres undefined)	1.08	i	3.0	1.04	2.0	2.0%
COc1cccc(C(=O)Nc2ccc3nc(N4CCN(c5ncccn5)CC4)cc(C)c3c2)c1OC	1.38	i	0.0	1.04	10.0	5.0%
